Rows were chosen to be rich in hits. Some 19% of all compounds tested hit in one or more screens of this group.
TDP1 cell CPT: qHTS for Inhibitors of human tyrosyl-DNA phosphodiesterase 1 (TDP1): qHTS in cells in presence of CPT; chicken DT40 Tdp1-/-;hTDP1 cells + 20 nM CPT, ATP luminescence, 48 h; Potency, µM (doses to about 46.2 µM), inactives show top-dose activity change, negative = growth inhibition, usual class: inhibitors; 420,000 tested, 12% active; also: potency is read from the fitted curve at half-maximal effect; nearly all actives have a fitted effect of over 55% in size
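Chicken DT40 Tdp1-/- cells stably complemented with human TDP1 were seeded at 400 cells/well in medium containing 20 nM camptothecin, exposed to pin-transferred compounds, and grown at 37 °C for at least 48 hr. Viability was read as ATP luminescence.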
HT1080-NT tox: qHTS for induction of synthetic lethality in tumor cells producing 2HG: qHTS for the HT-1080-NT fibrosarcoma cell line; HT-1080-NT fibrosarcoma viability, CellTiter-Glo ATP luminescence, 48 h; Potency, µM (highest dose often 46.1 µM), without a hit: top-dose activity, negative = less viability, most hits filed as cytotoxic; 360,000 tested, 1.6% active;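 also: NT is the 2HG producing partner of a matched IDH1 knockdown line; potency is read from the fitted curve at half-maximal effect; 0% = DMSO-treated cells and -100% = media-only wells without cells; nearly all actives have a fitted effect of over 55% in size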
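Toxicity toward the 2HG-producing NT line was scored as %Activity, normalised to DMSO and no-cell wells, from CellTiter-Glo luminescence after 48 hours' treatment.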
HT1080 IDH1KD tx: qHTS for induction of synthetic lethality in tumor cells producing 2HG: qHTS for the HT-1080-IDH1KD cell line. Potency, µM (top dose mostly 46.1 µM), inactives show top-dose activity, negative = toxicity, hits mostly cytotoxic. 360,000 tested, 2% active. HT-1080 IDH1 knockdown viability, ATP luminescence, 48 h. AID 686971, 2013;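 also: potency is read from the fitted curve at half-maximal effect; 0% = DMSO wells and -100% = cell-free medium wells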
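HT-1080-IDH1KD cells (IDH1 knocked down), 750/well in RPMI with 5% FBS, treated with compound 48 h at 37 degrees C. Viability by CellTiter-Glo luminescence, normalised to DMSO and no-cell wells; concentration-response curves classed.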
IL-1B inflam inh: qHTS for Inhibitors of Inflammasome Signaling: IL-1-beta AlphaLISA Primary Screen; 360,000 tested, 4.7% active; THP-1 LPS/ATP IL-1B secretion, AlphaLISA, 16 h; active compounds read low; AID 743279, 2014; activity change, % at 57.5 µM; in the data active = activity change below about -50%; inconclusive = mostly about -30% to -49%
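THP-1 cells pretreated 1 hr with compounds (up to 57.5 uM final), then stimulated with LPS (250 ng/mL final) plus ATP (1.25 mM final); secreted IL-1B measured by AlphaLISA after 16 hr, decreased signal indicating inhibition.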
DT40 TDP1 no CPT: qHTS for Inhibitors of human tyrosyl-DNA phosphodiesterase 1 (TDP1): qHTS in cells in absence of CPT; DT40 Tdp1-/- hTDP1 cells, no CPT, ATP luminescence, 48 h; Potency, µM (highest dose often 46.2 µM), inactives show at the top dose activity change, negative = growth inhibition, most hits filed as inhibitors; 420,000 tested, 15% active; AID 686978, 2013; also: potency is read from the fitted curve at half-maximal effect; nearly all actives have a fitted effect of over 55% in size
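Camptothecin absent (DMSO only). Human TDP1-complemented DT40 knockout cells, 400 cells/well, 37 °C for minimum 48 hr; ATP measured via CellTiter-Glo, 30 min dark incubation, luminescence.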
ELG1 DNA repair: qHTS screen for small molecules that inhibit ELG1-dependent DNA repair in human embryonic kidney (HEK293T) cells expressing luciferase-tagged ELG1 | 330,000 tested, 2.3% active | HEK293T ELG1-luciferase reporter, luminescence, 16 h; DNA damage induced by 5-fluorouridine | AID 504467, 2011 | Potency, µM (titrated, usually from 46.1 µM), for inactives: top-dose activity change, negative = inhibition, actives largely listed as inhibitors; also: potency is read from the fitted curve at half-maximal effect; nearly all actives have a fitted effect of over 55% in size
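Luminescence from the luciferase reporter, measured 30 min after ONE-Glo reagent at room temperature, was the read-out. Beforehand, 2,000 cells per well were exposed for 16 hr at 37 °C to 5-fluorouridine together with compound or vehicle.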
Numbers without * were called inactive; ? = inconclusive; nt = no result shown. Unless noted, calls follow the shape of the dose curve; as a rule, active = well fitted curve in the direction sought with a large enough effect; inconclusive = small, poorly fitted or top-dose-only effect, or another doubt; inactive = no such curve, though single readings can be large; an effect the other way counts as inactive or inconclusive. Unless noted, % is scaled to controls: 0 for no effect and ±100 for the full control effect.

SMILES	TDP1 cell CPT	HT1080-NT tox	HT1080 IDH1KD tx	IL-1B inflam inh	DT40 TDP1 no CPT	ELG1 DNA repair
O=C(Nc1ccc(Cl)c([N+](=O)[O-])c1)C(Sc1ccccc1)c1ccccc1 (stereo unspecified)	?	?	21µM*	-83*	?	12%
CCCCc1nn2c(=O)cc(COC(=O)c3ccccc3NC(=O)c3ccccc3OC)nc2s1	-2%	nt	nt	nt	2%	nt
O=C(N/N=C/c1ccc(Cl)cc1Cl)c1n[nH]c2c1CCCC2	2.9µM*	8.2µM*	6.5µM*	4	2.9µM*	?
COC(=O)[C@]12CCCCC=C1N(Cc1ccco1)C(=O)[C@H](CC(=O)NCc1cccc3ccccc13)C2	?	-6%	-13%	-8	?	nt
CCOc1ccc(Cn2c(CNS(=O)(=O)c3c(C)cc(C)cc3C)nc3cccnc32)cc1	?	nt	nt	nt	18µM*	nt
O=C1c2ccccc2C(c2nnnn2-c2ccc3c(c2)OCCO3)N1CCOc1ccccc1 (stereo unspecified)	-20%	-1%	0%	-1	?	nt
CNc1ccc(-c2cccc([N+](=O)[O-])c2)cn1	?	0%	1%	-8	?	nt
COC(=O)c1ccccc1NC(=O)CNc1ccc(F)c(S(=O)(=O)N2CCOCC2)c1	-20%	-3%	1%	-1	-21%	-8%
CCOC1(OCC)C(c2ccc(Cl)cc2)C(C#N)(C#N)C1(OCC)OCC (stereo unspecified)	?	?	?	-57*	18µM*	20%
O=C(COC(=O)c1ccc2ccccc2c1O)NCC(F)(F)F	-21%	1%	-4%	-4	?	-13%
COc1ccc([N+](=O)[O-])cc1N(CC(O)CN(CC(C)C)CC(C)C)S(=O)(=O)c1ccccc1 (stereo unspecified)	?	?	?	?	21µM*	7%
CCCCNC(=O)CCCn1c(=O)c2ccccc2n(Cc2c(C)cc(C)cc2C)c1=O	1%	nt	nt	nt	-4%	nt
C/C(Cn1cnc([N+](=O)[O-])n1)=N\NC(=O)c1ccc(Br)cc1	-8%	5%	1%	-1	-1%	18%
Cc1nc2c(C(=O)NC(C)c3ccccc3)cnn2c(C)c1Cc1ccccc1 (stereo unspecified)	13µM*	nt	nt	nt	?	nt
Cc1ccc(-c2nn(-c3ccc(F)cc3)cc2C(=O)NCCCN2CCCC2=O)cc1	0.21µM*	-1%	-2%	16	-81%	?
Cc1cccc(-n2ccnc2SCC(=O)Nc2ccc(F)cc2F)c1C	16µM*	nt	nt	nt	21µM*	nt
Cc1ccccc1C(=O)OCc1cc(=O)n2c(C)csc2n1	-19%	nt	nt	nt	?	nt
O=S(=O)(NCCCCCNS(=O)(=O)c1ccccc1)c1ccccc1	?	-18%	-10%	-19	26µM*	?
O=C(CCNS(=O)(=O)c1ccc(OC(F)(F)F)cc1)Nc1cccc(S(=O)(=O)N2CCCC2)c1	18µM*	0%	-1%	-5	?	nt
CCCCN(C)CCNC(=O)c1c[nH]c2ccc(S(=O)(=O)N(CC)CC)cc2c1=O	-20%	11%	12%	-23	-6%	4%
Cc1cccc(-c2ncc(CN3CCN(CCC(C)C)C(CCO)C3)cn2)c1 (stereo unspecified)	10%	-11%	-7%	-26	-20%	-6%
Cc1ccc(-n2ncc(C(=O)NCc3ccccn3)c2C2CCN(C(=O)OC(C)(C)C)CC2)c(C)c1	?	nt	nt	nt	21µM*	nt
N#Cc1cccc(NC(=O)N2CCCC3(CCN(C(=O)c4cnccn4)CC3)C2)c1	20%	nt	nt	nt	-7%	nt
O=C(NCCCCCCNC(=O)c1cncc(O)c1)c1cncc(O)c1	-3%	23%	12%	-5	-11%	1%
COc1cccc(CNC(=O)c2cccc(S(=O)(=O)N3CCN(C)CC3)c2)c1	-11%	-2%	-8%	20	-1%	-6%
SMILES	TDP1 cell CPT	HT1080-NT tox	HT1080 IDH1KD tx	IL-1B inflam inh	DT40 TDP1 no CPT	ELG1 DNA repair
COC(=O)[C@@]12C[C@@H](CC(=O)NCc3cccc(C(F)(F)F)c3)C(=O)N(Cc3ccccc3)C1=CCC(C)(C)C2	?	?	?	-78*	?	nt
Cc1ccc(S(=O)(=O)NCc2ccncc2)cc1C(=O)NCC(C)C	15µM*	-10%	-1%	10	?	-21%
O=C(Nc1cccc(Cl)c1)c1ccc2sc([C@@H]3O[C@H](CO)[C@H](O)[C@H](O)[C@H]3O)nc2c1	0%	6%	16%	2	-1%	nt
CCSc1nc2ccccc2n1CC(=O)O	-8%	0%	-1%	18	-9%	-5%
COc1ccccc1CNC(=O)c1ccc2c(c1)N(Cc1ccc(C)cc1)CCS2	16µM*	nt	nt	nt	?	nt
O=C(NNC(=O)c1cccnc1SCc1cccc([N+](=O)[O-])c1)c1ccc(F)cc1	23µM*	-18%	-11%	-1	12µM*	?
c1cc(N2CCCCC2)nc(N2CCCCC2)n1	-27%	-2%	4%	13	?	nt
COCCN(C(=O)COC(=O)/C=C/c1ccc(Cl)c(Cl)c1)c1c(N)n(Cc2ccccc2)c(=O)[nH]c1=O	16µM*	0%	-2%	-7	18µM*	nt
COc1cccc(CNC(=O)Cn2ccc3cc(S(=O)(=O)N4CCCCCC4)ccc32)c1OC	?	-21%	-9%	-15	?	?
COc1ccccc1CNC(=O)c1ccc(NC2=NC3CS(=O)(=O)CC3S2)cc1 (stereo unspecified)	-1%	16%	24%	-15	18%	1%
CCCc1[nH]nc2c1C(c1cn[nH]c1-c1ccc(F)cc1)C(C#N)=C(N)O2 (stereo unspecified)	9.2µM*	?	-27%	-90*	10µM*	-4%
Cc1ccc(N2CCN(C(=O)c3c(C)oc4ncn(CC(C)C)c(=O)c34)CC2)c(C)c1	29µM*	nt	nt	nt	7.3µM*	nt

Assay outcomes (PubChem BioAssay)
